The values below come from PubChem BioAssay (NCI).

About 83,000 compounds went through this panel and 20% of them were active in at least one assay; those are over-represented in the sample as a whole.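 Single-dose data. Exposure time 48 hours. Values below 10 considered active.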 Unmarked numbers belong to inactive results. Activity calls are given as the source filed them.

Some test systems named below: DU-145 prostate; K-562 leukemia; MALME-3M melanoma; MDA-MB-231 breast; RXF 393 renal; SF-268 CNS; SF-295 CNS; SF-539 CNS; UACC-257 melanoma; M14 melanoma; HCT-15 colon; HT29 colon; SNB-75 CNS; SNB-19 CNS; U251 CNS; PC-3 prostate; SK-MEL-5 melanoma; UACC-62 melanoma; LOX IMVI melanoma; SK-MEL-28 melanoma.
Common to all, as to assay: NCI-60 one-dose screen, 48 h (100 = growth as untreated, 0 = no growth, -100 = all killed)
What all share (conditions): 10 µM unless noted

Consider `O=C1/C(=C/c2ccccc2[N+](=O)[O-])Oc2ccc(O)c(O)c21`, for which the growth in the experiment with DU-145 prostate was 32.5%; in the experiment with K-562 leukemia, 17.2%; in the experiment with MALME-3M melanoma, 45%; in the experiment on MDA-MB-231 breast it was 45.6%; in the experiment on RXF 393 renal, 5.8% (active); with SF-268 CNS, 60.4%. Besides, the growth in the experiment with SF-295 CNS was 85.2%; in the experiment on SF-539 CNS it was 29%; with UACC-257 melanoma, 49.3%; with M14 melanoma, 54.9%; in the experiment on HCT-15 colon it was 18.6%; in the experiment on HT29 colon it was 32.3%. In addition, the growth is 65.9% in the experiment with SNB-75 CNS; 70.3% in the experiment with SNB-19 CNS; 54.1% in the experiment with U251 CNS; 44.5% in the experiment on PC-3 prostate; 62% with SK-MEL-5 melanoma; -41.1% (active) in the experiment with UACC-62 melanoma. The values for the growth in the experiment on LOX IMVI melanoma and in the experiment with SK-MEL-28 melanoma were 14.3% and 22.5%, respectively.
In the case of `CN1C(=O)N(C)C2Nn3c(s/c(=C\c4ccccc4)c3=O)=NC21` (stereo not given), the growth is 106% in the experiment with DU-145 prostate; 92.8% in the experiment on K-562 leukemia; 101% in the experiment with MALME-3M melanoma; 98.1% in the experiment on MDA-MB-231 breast; 106% in the experiment on RXF 393 renal; 93.9% in the experiment with SF-268 CNS. Also, the growth was 104% with SF-295 CNS; 100% in the experiment with SF-539 CNS; 94.1% in the experiment with UACC-257 melanoma; 97.8% with M14 melanoma; 93.1% in the experiment with HCT-15 colon; 106% with HT29 colon. For the same compound, the growth was 71.4% with SNB-75 CNS; 95.6% in the experiment with SNB-19 CNS; 96.2% with U251 CNS; 101% with PC-3 prostate; 101% with SK-MEL-5 melanoma; 90.9% in the experiment with UACC-62 melanoma. Further, the growth in the experiment on LOX IMVI melanoma was 92.6%; in the experiment on SK-MEL-28 melanoma it was 105%.
Regarding `CC(=O)c1ccc(Nc2nc(C(C)=O)c(C)s2)cc1`, the growth in the experiment with DU-145 prostate is 102%; with K-562 leukemia it was 88.7%; with MALME-3M melanoma, 105%; in the experiment with MDA-MB-231 breast it was 98%; in the experiment with RXF 393 renal, 101%; in the experiment with SF-268 CNS it was 98%. For the same compound, the growth in the experiment with SF-295 CNS was 98.6%; with SF-539 CNS, 103%; in the experiment with UACC-257 melanoma, 103%; in the experiment with M14 melanoma it was 104%; in the experiment with HCT-15 colon, 97.4%; with HT29 colon it was 100%. Moreover, the growth is 73.6% in the experiment with SNB-75 CNS; 97.5% in the experiment with SNB-19 CNS; 100% in the experiment with U251 CNS; 95.3% in the experiment with PC-3 prostate; 99.9% with SK-MEL-5 melanoma; 96.1% in the experiment with UACC-62 melanoma. For the same compound, the values for the growth in the experiment with LOX IMVI melanoma and in the experiment on SK-MEL-28 melanoma were 99.9% and 103%, respectively.
On to `O=C1c2cccc3cccc(c23)C(=O)N1N1C(=O)c2cccc3c(NC4CCCCC4)ccc(c23)C1=O`, for which the growth is 106% in the experiment with DU-145 prostate; 87.1% in the experiment on K-562 leukemia; 90.8% in the experiment with MALME-3M melanoma; 75.6% in the experiment on MDA-MB-231 breast; 92.9% in the experiment on RXF 393 renal; 93.6% in the experiment with SF-268 CNS. In addition, the growth in the experiment with SF-295 CNS was 95.3%; with SF-539 CNS it was 94.2%; with UACC-257 melanoma, 100%; in the experiment with M14 melanoma, 96.2%; in the experiment with HCT-15 colon, 96.6%; in the experiment with HT29 colon, 95.9%. Further, the growth in the experiment with SNB-75 CNS is 87.5%; in the experiment on SNB-19 CNS, 89.1%; with U251 CNS, 99.7%; with PC-3 prostate it was 83.6%; in the experiment with SK-MEL-5 melanoma, 96.7%; in the experiment with UACC-62 melanoma, 83.5%. In addition, the growth with LOX IMVI melanoma was 92.1%; in the experiment with SK-MEL-28 melanoma, 100%.
For the compound `COc1ccccc1/C=C1\Oc2cc(OCCN3CCC(Cc4ccccc4)CC3)ccc2C1=O`, the growth with DU-145 prostate was 102%; in the experiment with K-562 leukemia, 27.6%; with MALME-3M melanoma, 76.8%; in the experiment with MDA-MB-231 breast, 90.3%; in the experiment on RXF 393 renal, 69.9%; with SF-268 CNS it was 84.4%. Moreover, the growth in the experiment on SF-295 CNS was 96.6%; with SF-539 CNS, 93.8%; in the experiment with UACC-257 melanoma it was 95.1%; in the experiment with M14 melanoma it was 65.9%; in the experiment with HCT-15 colon it was 52.5%; in the experiment with HT29 colon, 31.2%. Also, the growth in the experiment with SNB-75 CNS was 83.6%; with SNB-19 CNS, 90.8%; in the experiment with U251 CNS, 78.2%; with PC-3 prostate it was 81.8%; in the experiment with SK-MEL-5 melanoma, 90.9%; in the experiment on UACC-62 melanoma, 92.1%. Besides, the growth in the experiment on LOX IMVI melanoma was 70.7%; in the experiment with SK-MEL-28 melanoma it was 87.5%.
On to `CC1=C([Se]CC(OC(=O)[C@@H](CSSC(C)(C)C)NC(=O)OC(C)(C)C)C(=O)NC(C)(C)C)C(=O)c2ccccc2C1=O` (stereo not given in full), for which the growth was -98.7% (active) in the experiment with DU-145 prostate; 31.9% in the experiment on K-562 leukemia; -65.8% (active) in the experiment on MALME-3M melanoma; -42.2% (active) in the experiment with MDA-MB-231 breast; -67.3% (active) with RXF 393 renal; -96.6% (active) in the experiment with SF-268 CNS. The growth in the experiment with SF-295 CNS was -42.2% (active); in the experiment on SF-539 CNS, -100% (active); in the experiment on UACC-257 melanoma, -60% (active); in the experiment on M14 melanoma, -84.8% (active); in the experiment with HCT-15 colon it was -28.6% (active); in the experiment on HT29 colon, -6.98% (active). Moreover, the growth with SNB-75 CNS was -95.8% (active); with SNB-19 CNS, -90.8% (active); in the experiment with U251 CNS it was -86.5% (active); with PC-3 prostate it was -71.6% (active); in the experiment on SK-MEL-5 melanoma, -97.6% (active); with UACC-62 melanoma it was -88.1% (active). Besides, the results for the growth in the experiment on LOX IMVI melanoma and in the experiment on SK-MEL-28 melanoma were -61.9% (active) and -96.3% (active), respectively.
For `CCOC(=O)c1cn2ncnc(Oc3ccc(NC(=O)NCCN(C)C)c(Cl)c3)c2c1C`, the growth in the experiment on DU-145 prostate is 86.8%; in the experiment on K-562 leukemia it was 4.33% (active); in the experiment on MALME-3M melanoma, 58.9%; in the experiment on MDA-MB-231 breast, 65.2%; in the experiment with RXF 393 renal, 55.6%; in the experiment with SF-268 CNS it was 65.1%. Further, the growth is 94.6% in the experiment with SF-295 CNS; 71.5% in the experiment on SF-539 CNS; -4.6% (active) with UACC-257 melanoma; -40.6% (active) in the experiment on M14 melanoma; 23.2% with HCT-15 colon; 7.1% (active) in the experiment with HT29 colon. For the same compound, the growth with SNB-75 CNS is 99.1%; with SNB-19 CNS, 82.8%; in the experiment with U251 CNS, 70%; in the experiment on PC-3 prostate it was 68.6%; with SK-MEL-5 melanoma it was 60.9%; in the experiment with UACC-62 melanoma, 21.7%. For the same compound, the growth in the experiment on LOX IMVI melanoma is 10.3%; with SK-MEL-28 melanoma, 37.6%.
On to `O=C(Nc1ccc(Cl)cc1F)c1cc(Cl)ccc1O`, for which the growth in the experiment with DU-145 prostate is 12.5%; with K-562 leukemia it was 4.51% (active); in the experiment with MALME-3M melanoma it was -32.2% (active); with MDA-MB-231 breast, -34.5% (active); in the experiment on RXF 393 renal, -12.7% (active); in the experiment with SF-268 CNS, 7.67% (active). Also, the growth with SF-295 CNS was -69.5% (active); in the experiment on SF-539 CNS, 4.82% (active); in the experiment on UACC-257 melanoma, -17.9% (active); in the experiment with M14 melanoma it was -12.3% (active); in the experiment with HCT-15 colon it was -4.97% (active); in the experiment on HT29 colon, 19.5%. Moreover, the growth in the experiment on SNB-75 CNS is -6.93% (active); with SNB-19 CNS it was 13.6%; in the experiment with U251 CNS, 9.73% (active); in the experiment with PC-3 prostate, 0.161% (active); with SK-MEL-5 melanoma it was -90.5% (active); with UACC-62 melanoma, -41.2% (active). For the same compound, the growth in the experiment on LOX IMVI melanoma was -18.9% (active); with SK-MEL-28 melanoma, -3.71% (active).
